PKA-R2B act: activators of human PKA-R2B complex | PKA-R2B holoenzyme dissociation, Cy5-IP20 fluorescence polarization; R2B truncated from residue 108, S112A mutant; 0% DMSO only, 100% 113 µM cGMP | 340,000 tested, 0.079% active | P22694+P31323 | activation, % at 11.4 µM | AID 504700;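 active means activation above a cutoff set at the mean over all compounds plus 3 SD, cut at about 18% in these data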;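 further: higher means more holoenzyme dissociation and a rise in polarization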
PAFAH1B3 FP inh: PAFAH1B3 (human) inhibition; 340,000 tested, 0.28% active; recombinant PAFAH1B3, FP-rhodamine probe, fluorescence polarization; inhibition, % at 3.39 µM; Q15102;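 active means inhibition above the screen-wide average of all tested compounds plus 3 SD, cut at about 25% in these data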;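 further: 0% = enzyme with DMSO only and 100% = wells lacking PAFAH1B3 protein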
Target sequence (Q15102 whole entry, looked up): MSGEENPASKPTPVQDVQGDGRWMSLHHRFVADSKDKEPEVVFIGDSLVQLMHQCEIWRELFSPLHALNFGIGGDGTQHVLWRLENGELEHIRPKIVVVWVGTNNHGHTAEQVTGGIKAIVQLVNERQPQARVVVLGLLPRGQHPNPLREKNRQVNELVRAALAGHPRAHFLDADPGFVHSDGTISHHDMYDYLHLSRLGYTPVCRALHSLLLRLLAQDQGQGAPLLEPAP
PAFAH1B2 FP inh: inhibitors of human PAFAH1B2; P68402; recombinant PAFAH1B2, FP-rhodamine activity probe, fluorescence polarization; inhibition, % at 3.39 µM; 340,000 tested, 1.2% active; AID 492953;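 active means inhibition above the mean of all tested compounds plus 3 SD, cut at about 24% in these data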;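 further: 0% = enzyme with DMSO and 100% = wells lacking PAFAH1B2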
Target sequence (P68402 whole entry, looked up): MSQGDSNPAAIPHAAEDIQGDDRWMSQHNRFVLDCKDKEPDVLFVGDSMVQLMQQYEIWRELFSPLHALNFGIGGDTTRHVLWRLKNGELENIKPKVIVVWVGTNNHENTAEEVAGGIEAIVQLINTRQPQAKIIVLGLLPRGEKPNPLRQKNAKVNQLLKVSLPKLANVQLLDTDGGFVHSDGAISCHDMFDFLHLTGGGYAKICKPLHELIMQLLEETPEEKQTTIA
PKA-R1A act: PKA-R1A complex activation. P00514+P68181. PKA-R1A dissociation, Cy5-IP20 fluorescence polarization; scaled: DMSO 0%, 113 µM cGMP 100%. activation, % at 11.4 µM. 340,000 tested, 0.083% active;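 active means percent activation above the mean of all tested compounds plus 3 SD, cut at about 19% in these data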;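 further: higher means more PKAc released from R1A so a rise in polarization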
pPAFAH FP inh: pPAFAH (human) enzyme inhibition. 330,000 tested, 1.5% active. AID 463082. recombinant pPAFAH, FP-rhodamine probe fluorescence polarization. inhibition, % at 3.39 µM;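 active means inhibition above the mean inhibition across the screen plus 3 SD, cut at about 25% in these data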;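 further: inhibitors block binding of the rhodamine activity-based probe so polarization drops; 0% = enzyme with DMSO and 100% = wells lacking pPAFAH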
PAFAH2 FP inh: inhibitors of human PAFAH2 | Q99487 | recombinant PAFAH2, FP-rhodamine activity probe, fluorescence polarization | inhibition, % at 3.39 µM | 340,000 tested, 0.99% active | AID 492956;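 active means inhibition above the mean over all tested compounds plus 3 SD, cut at about 30% in these data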;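 further: inhibitors block probe labeling of enzyme so polarization drops; 0% = enzyme with DMSO and 100% = wells lacking PAFAH2 protein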
Starred values were filed as active, the others as inactive; . = no result given. An excerpt weighted towards active compounds, which were near 2.6% of everything screened.

SMILES	PKA-R2B act	PAFAH1B3 FP inh	PAFAH1B2 FP inh	PKA-R1A act	pPAFAH FP inh	PAFAH2 FP inh
O=C1C(Nc2ccccc2)=C(N2CCCCC2)C(=O)c2ccccc21	-9	60*	17	-5	5	37*
COc1cccc(/C=N/n2c(C3CCCCC3)n[nH]c2=S)c1	-11	9	7	-3	11	7
CCCC(C)NC(=O)COC(=O)c1ccc2c(c1)C(=O)N(Cc1ccco1)C2=O (stereo not drawn)	-7	6	3	2	25*	-10
COc1ccc(C(=O)Nc2ccnn2C2CCN(C(=O)c3cc(C)on3)CC2)cc1	-2	13	1	4	3	-1
O=C(Nc1ccc(NS(=O)(=O)c2ccccc2)cc1)c1ccccc1Cl	4	3	6	4	25*	6
CC(C)CSCC1OC(n2cnc3c(N)nccc32)C(O)C1O (stereo not drawn)	2	.	.	2	.	.
O=c1cc(CN2CCOCC2)c2cc(Cl)ccc2o1	-8	4	5	-2	6	-5
CCc1nc(CNC(=O)C2CCC(=O)N(Cc3ccccc3F)C2)no1 (stereo not drawn)	8	4	4	-1	.	7
CC(Oc1ccccc1F)c1nnc(SCC(=O)c2c(N)n(C3CC3)c(=O)[nH]c2=O)o1 (stereo not drawn)	-10	6	4	-9	0	-5
O=C(O)COc1ccccc1/C=N/NC(=O)CN1CCN(S(=O)(=O)c2ccc(Br)cc2)CC1	-2	3	27*	3	4	2
Cc1ccc(NS(=O)(=O)c2ccc(C(=O)NCc3ccncc3)cc2)cc1	0	2	7	-4	26*	4
Cc1ccc(NC(=O)N2CCCc3ccccc32)cc1C	1	6	-3	-10	-2	3
CC(NC(=O)C(Cc1ccccc1)=NO)c1ccccc1 (stereo not drawn)	1	7	13	-3	.	10
CCC(=O)Nc1nc(C)c(-c2csc(Nc3cccc(C(=O)O)c3)n2)s1	-5	9	3	4	17	-3
O=C(COC(=O)c1cccc(S(=O)(=O)NCc2ccccc2)c1)NC1CC1	0	13	14	-11	27*	27
C=CCSc1nnc(NC(=O)CCNC(=O)c2ccccc2Cl)s1	6	.	.	1	.	.
Cc1ccc(S(=O)(=O)NC(C)c2ccccc2)cc1[N+](=O)[O-] (stereo not drawn)	9	1	24*	-9	0	5
O=C(CN1CCN(S(=O)(=O)c2ccc(Cl)cc2)CC1)NC1CC1	-8	-3	29*	0	-4	0
Cn1nc(C(=O)NCC(=O)Nc2ccc(F)c(F)c2)ccc1=O	3	.	.	-3	.	.
C[C@H](CO)N1C[C@H](C)[C@@H](CN(C)C(=O)Nc2ccc(C(F)(F)F)cc2)Oc2c(NC(=O)Nc3ccccc3)cccc2C1=O	-1	-9	57*	5	1	-9
CCCn1nc(NS(=O)(=O)c2cccc3nonc23)c2cc3cccc(C)c3nc21	9	3	10	1	29*	13
Cc1nc2cc(NCc3ccc(Cl)cc3)ccc2n1C	6	-2	28*	-2	1	-2
NS(=O)(=O)c1ccc(Nc2nc(-c3ccc(O)cc3O)cs2)cc1	-1	24	15	-8	27*	11
COc1ccccc1CNC(=O)COC(=O)c1ccc(C(=O)c2ccccc2)cc1	0	-8	47*	7	24	-6
CC(C)CCNC1c2ccccc2C(=O)N1Cc1ccccc1 (stereo not drawn)	-1	6	6	2	5	-4
SMILES	PKA-R2B act	PAFAH1B3 FP inh	PAFAH1B2 FP inh	PKA-R1A act	pPAFAH FP inh	PAFAH2 FP inh
CC(C)=NOC(=O)c1ccc(-c2ccccc2)cc1	-12	8	-3	-2	30*	13
COc1ccc(-c2cc(C(=O)O)c3c(C)nn(-c4ccccn4)c3n2)cc1	.	.	.	.	0	.
CC(CCc1ccccc1)NC(=O)COC(=O)C12CC3CC(CC(Br)(C3)C1)C2 (stereo not drawn)	-2	7	45*	1	4	-6
O=C(N/N=C/c1cc([N+](=O)[O-])ccc1O)C12CC3CC(CC(C3)C1)C2	-3	7	42*	-4	6	91*
C[C@@H]1C(=O)O[C@H](C)[C@H]1C[C@@H](O)[C@](C)(O)C1CC[C@@]2(O)C3=CC(=O)[C@@H]4C[C@@H](O)[C@@H](O)C[C@]4(C)C3CC[C@]12C (stereo partly drawn)	11	10	-3	6	0	5
O=C(O)c1ccc(CN2C(=O)c3cccc4c([N+](=O)[O-])ccc(c34)C2=O)cc1	-19	31*	18	-2	.	16
O=C(O/N=C1/CCSc2ccccc21)c1ccccc1	-5	4	18	-4	0	41*
COc1ccc(CNC(=O)COC(=O)CCOc2ccc(C)cc2)cc1OC	-9	8	0	8	8	-2
NC(=O)COC(=O)c1ccccc1Nc1ccc(SC(F)F)cc1	-13	7	1	-2	20	-1
Cc1ccc(C)c(CSc2nnc(C)c(=O)[nH]2)c1	-3	6	6	-18	0	-4
Cc1ccc(C)c(S(=O)(=O)/N=C2\C=C(NS(=O)(=O)c3ccccc3)C(=O)c3ccccc32)c1	-3	25	6	-2	17	17
Oc1c(Br)cc(/C=N/n2c(-c3ccccc3)n[nH]c2=S)c(O)c1Br	-7	28*	8	-7	.	45*
Nc1cc(=O)[nH]c(SCc2ccccc2Cl)n1	4	-1	1	8	-5	2
COCCn1c(=S)[nH]c2cc(C(=O)NCCc3ccccc3)ccc2c1=O	1	4	-1	-4	5	0
Cc1c(Cl)cccc1NCC(=O)NN=C1CCCC1	10	3	-2	-8	1	3
O=C(O)C[C@H]1c2ccccc2S(=O)(=O)N1c1ccccc1	-6	4	-5	0	1	-1
O=C1C(Nc2cccc(O)c2)=C(N2CCCCC2)C(=O)c2ccccc21	-9	66*	25*	-14	17	60*
Cc1cc(C(=O)CSc2nc3ccc(Cl)cc3[nH]2)c(C)n1Cc1ccco1	-9	3	-3	-12	-4	-4
Cc1ccccc1Cn1nnc2c1C(=O)c1ccccc1C2=O	7	22	0	-18	2	2
O=C(CSc1nc2ccccc2n1CCc1ccccc1)c1ccc(O)c(O)c1	-8	25	28*	-2	.	55*

Assay outcomes deposited in PubChem BioAssay by The Scripps Research Institute Molecular Screening Center.
